Reference: PubChem BioAssay (NCATS)
Values joined by “and” are separate entries in the source; they are usually repeats but may differ in a detail not shown here. Identical values can stand only once. Results filed as inconclusive are left out. A number with no mark means an inactive call. Active and inactive are the calls of the source. Calls follow the shape of the dose curve; as a rule, active = well fitted cell-killing curve with a large enough effect; inconclusive = small, poorly fitted or top-dose-only effect; inactive = flat fitted curve, though single readings scatter.

experiment: Cellular viability qHTS for adrenocortical cancer (ACC) cell line NCI-H295R (AID 1963990); details: CellTiter-Glo ATP luminescence, 48 h; series mostly up to 46.1 µM; activity change, negative = viability loss: at the top concentration; also: nearly all actives have a fitted effect of over 60% in size
From the text: PI: Naris Nilubol, MD Surgical Oncology Program, National Cancer Institute (NCI) National Institute of Health (NIH), Bethesda, Maryland Adrenocortical cancer (ACC) is a rare malignancy with poor survival outcomes and few treatment options. Currently, mitotane is the only FDA-approved therapy for ACC. Although adjuvant radiation therapy is rarely utilized, it has the potential to improve survival in select cases. Through a quantitative high-throughput drug screen (qHTS), we identified auranofin (AF), a thioredoxin reductase (TXNRD) inhibitor, as a promising candidate drug. This study aims to evaluate whether AF can enhance the efficacy of radiation therapy in the treatment of ACC. Two human ACC cell lines, SW-13 and NCI-H295R, were screened using the National Center for Advancing Translational Sciences (NCATS) Pharmaceutical Collection (NPC) and the Mechanism Interrogation PlatE (MIPE) library (~4,991 compounds). CellTiter-Glo (Cat # G7570, Promega, Madison, WI) was utilized to measure cell viability. Described herein are the results of the corresponding viability assay.
PROTOCOL TABLE (as described by Inglese J, Shamu CE and Guy RK. 2007) SEQUENCE No. (e.g., 1, 2, 3, etc.); […] (e.g., Cells, Incubation, Reagent, etc.); VALUE; DESCRIPTION. 1; Cells; 5 uL; white, solid-bottom, 1536-well tissue-culture treated plates. 2; Time; overnight culture at 37C with 5% CO2. 3; Compounds and control; 23 nL; Kalypsis pin tool (Wako USA) equipped with a 1536-well pin head to transfer to the assay plates. 4; Time; 48 hours; 37C with 5% CO2. 5; Reagent; 4 uL; CellTiter-Glo luminescent substrate mix. 6; Time; 20 min at room temperature. 7; Detection; Luminescence; ViewLux plate reader NOTES (numbers refer to Sequence numbers above) 1. NCI-H295R cells were harvested from a T175 flask and resuspended in ITS-supplemented DMEM serum-free medium at a concentration of 300 000 cells/mL. Then 5 uL of resuspended cells were dispensed into each well of white, solid-bottom, 1536-well tissue-culture-treated plates using a multidrop combi dispenser. The plates were covered with stainless steel gasket lids. 2-3. The plates were cultured overnight at 37C with 5% CO2. Twenty-three nL of compounds (eight selected concentrations from the NPC / MIPE) or positive control (10 mM stock of bortezomib) in DMSO was transferred to each well of the assay plate using a pin tool (Kalypsys, San Diego, CA, USA). The final concentration of the compounds in the 5 uL assay volume ranged from 0.5 nM to 46 uM. 4-6. After 48 hours of incubation at 37C and 5% CO2, 4 uL of CellTilter-Glo luminescent substrate mix (Promega, Madison, WI, USA) was added to each well. Then the plates were incubated for 20 minutes at room temperature. 7. After incubation, luminescence was measured using a ViewLux plate reader (PerkinElmer, Waltham, MA, USA) with a clear filter was used to measure the number of metabolically competent cells. To determine compound activity in the qHTS assay, the titration-response data for each sample was plotted and modeled by a four-parameter logistic fit yielding IC50 and efficacy (maximal response) values. Raw plate reads for each titration point were normalized relative to positive control ([…], 100% inhibition) and DMSO-only wells (basal, 0%). REFERENCES: Inglese J, Shamu CE and Guy RK, Reporting data from high throughput screening of small molecule libraries, Nature Chemical Biology, 2007, 3(8): 438-441. doi.org/10.1038/nchembio0807-438.

SMILES | Potency | activity change, negative = viability loss
CCc1cncnc1N1CCN(Cc2nc3ccc(C(F)(F)F)cc3[nH]2)CC1 | 17.8 µM (active) | –
C=C[C@H]1CN2CCC1C[C@@H]2C(O)c1ccnc2ccc(OC)cc12 (stereo not given in full) | – | 1.5%
Cc1cc(I)ccc1Nc1c(C(=O)NOCC2CC2)cc(F)c(F)c1F | 3.98 µM (active) | –
Cc1ccc(C(=O)C(=O)O)cc1C | – | -21.1%
Cc1ccccc1C(=O)Nc1ccc(C(=O)N2CCCC(N(C)C)c3ccccc32)cc1 (stereo not given) | 1.64 µM (active) | –
CCN(CC)CCOc1ccc(Nc2ncc3cc(-c4c(Cl)cccc4Cl)c(=O)n(C)c3n2)cc1 | 0.794 µM (active) | –
CO[C@H]1/C=C\C=C(\C)C(=O)NC2=CC(=O)C(NCCN(C)C)=C(C[C@@H](C)C[C@H](OC)[C@H](O)[C@@H](C)/C=C(/C)[C@@H]1OC(N)=O)C2=O | 2 µM (active) | –
C#C[C@]1(OC(C)=O)CC[C@H]2[C@@H]3CCC4=C[C@@H](OC(C)=O)CC[C@@H]4[C@H]3CC[C@@]21C | 20.6 µM (active) | –
CCOC(=O)OC(C)OC(=O)[C@@H]1N2C(=O)[C@@H](NC(=O)[C@H](N)c3ccccc3)[C@H]2SC1(C)C (stereo not given in full) | – | -29.9%
C[C@H]1O[C@@H](O[C@H]2CC[C@@]3(C)[C@H](CC[C@@H]4[C@@H]3C[C@@H](O)[C@]3(C)[C@@H](C5=CC(=O)OC5)CC[C@]43O)C2)C[C@H](O)[C@@H]1O[C@H]1C[C@H](O)[C@H](O[C@H]2C[C@H](O)[C@H](O[C@@H]3O[C@H](CO)[C@@H](O)[C@H](O)[C@H]3O)[C@@H](C)O2)[C@@H](C)O1 | 0.164 µM (active) | –
Cc1ccc(NC(=O)c2ccc(CN3CCN(C)CC3)cc2)cc1Nc1nc(-c2cccnc2)cs1 | 22.4 µM (active) | –
COc1cc2nccc(Oc3ccc(NC(=O)C4(C(=O)Nc5ccc(F)cc5)CC4)cc3)c2cc1OC | 10 µM (active) | –
COc1ccc(CCN(C)CCCOc2ccc(S(=O)(=O)c3[nH]c4ccccc4c3C(C)C)cc2)cc1OC | 11.2 µM (active) | –
CC(NC(CCc1ccccc1)C(=O)O)C(=O)N1C(=O)N(C)CC1C(=O)O (stereo not given) | – | -23.7%
CC1=CC(=O)c2ccccc2C1=O | – | 0.614%
CC(C)C[C@@H](N)C(=O)O | – | -18.3% [at 20 µM]
Cn1cc(-c2cnn3c(N)c(Br)c(C4CCCNC4)nc23)cn1 (stereo not given) | – | -7.87%
CC[C@@H]1C(=O)N(C)c2cnc(Nc3ccc(C(=O)NC4CCC(N5CCN(CC6CC6)CC5)CC4)cc3OC)nc2N1C(C)C (stereo not given in full) | 1.41 µM (active) | –
COc1ccc(C2C(=O)c3ccccc3C2=O)cc1 | – | -3.75%
CC(C)c1cc2c(cc1S(=O)(=O)O)[C@@]1(C)CCC[C@@](C)(C(=O)O)[C@@H]1CC2 | – | -1.13%

SMILES | Potency | activity change, negative = viability loss
CC(=O)O[C@@]12CO[C@@H]1C[C@H](O)[C@@]1(C)C(=O)[C@H](O)C3=C(C)[C@@H](OC(=O)[C@H](O)[C@@H](NC(=O)OC(C)(C)C)c4ccccc4)C[C@@](O)([C@@H](OC(=O)c4ccccc4)[C@H]21)C3(C)C | 0.0411 µM (active) | –
CO[C@@]1(NC(=O)CSCC#N)C(=O)N2C(C(=O)O)=C(CSc3nnnn3C)CS[C@@H]21 | – | -3.32%
C1=CC2C3C=CC(C3)C2C1 (stereo not given) | – | -4.86% [at 92.7 µM]
CN1C(=O)C(Cc2c[nH]c3ccccc23)NC1=S (stereo not given) | – | 3.98%
O=C1c2c(O)ccc(O)c2C(=O)c2c(NCCNCCO)ccc(NCCNCCO)c21 | 4.11 µM (active) and 3.98 µM (active) | –
Cc1cc(-c2ccccc2)nnc1NCCN1CCOCC1 | – | -3.37%
CNC(=O)c1c(I)c(NC(=O)CCCCC(=O)Nc2c(I)c(C(=O)O)c(I)c(C(=O)NC)c2I)c(I)c(C(=O)O)c1I | – | -5.63%
Cc1ccccc1C(OCCN(C)C)c1ccccc1 (stereo not given) | – | 6.39%
O=C(NC[C@H](O)CO)c1ccncc1Nc1ccc(I)cc1F | 31.6 µM (active) | –
Cn1cc(-c2ccc(F)c(C(F)(F)F)c2)nc1C1CCN(c2ncnc3[nH]ncc23)CC1 | – | -21.1%
Cc1ccc(S(=O)(=O)N[C@@H](Cc2ccccc2)C(=O)CCl)cc1 | 22.4 µM (active) | –
CN1CCC[C@@H]1CCO[C@](C)(c1ccccc1)c1ccc(Cl)cc1 | 20.6 µM (active) | –
CCN(CC)CCCCNc1ncc2cc(-c3cc(OC)cc(OC)c3)c(NC(=O)NC(C)(C)C)nc2n1 | 25.1 µM (active) | –
CCS(=O)(=O)c1ccc(OC)c(C(=O)OC)c1 | – | -10.9%
C=CCc1cc(OC)c(O)c(C(=O)NCCO)c1 | – | 1.75%
C[C@]12CC[C@@H]3c4ccc(O)cc4C[C@@H](CCCCCCCCCS(=O)CCCC(F)(F)C(F)(F)F)[C@H]3[C@H]1CC[C@H]2O (stereo not given in full) | – | -24%
CN1[C@@H]2CC[C@H]1CC(NC(=O)n1c(=O)[nH]c3ccccc31)C2 (stereo not given in full) | – | -14.6%
CCC(C(=O)OCCOCCN(CC)CC)c1ccccc1 (stereo not given) | – | -8.78%
COc1cc2c(NC3CCN(C)CC3)nc(N3CCCN(C)CC3)nc2cc1OCCCN(C)C | – | -3.5%
Cc1ccccc1C(C(=O)NC1CCCCC1)N(C(=O)Cn1ccnc1C)c1cccc(F)c1 (stereo not given) | – | -14.5%
